FLuc inh: blocks purified firefly luciferase enzyme activity; P08659; AID 1347043; Potency, µM (highest dose often 115 µM), usual class: inhibitors; actives 2.5% (n = 76,000); purified P. pyralis luciferase, luminescence, biochemical; also: nearly all actives have a fitted effect of over 65% in size
Target sequence (P08659 whole entry, looked up): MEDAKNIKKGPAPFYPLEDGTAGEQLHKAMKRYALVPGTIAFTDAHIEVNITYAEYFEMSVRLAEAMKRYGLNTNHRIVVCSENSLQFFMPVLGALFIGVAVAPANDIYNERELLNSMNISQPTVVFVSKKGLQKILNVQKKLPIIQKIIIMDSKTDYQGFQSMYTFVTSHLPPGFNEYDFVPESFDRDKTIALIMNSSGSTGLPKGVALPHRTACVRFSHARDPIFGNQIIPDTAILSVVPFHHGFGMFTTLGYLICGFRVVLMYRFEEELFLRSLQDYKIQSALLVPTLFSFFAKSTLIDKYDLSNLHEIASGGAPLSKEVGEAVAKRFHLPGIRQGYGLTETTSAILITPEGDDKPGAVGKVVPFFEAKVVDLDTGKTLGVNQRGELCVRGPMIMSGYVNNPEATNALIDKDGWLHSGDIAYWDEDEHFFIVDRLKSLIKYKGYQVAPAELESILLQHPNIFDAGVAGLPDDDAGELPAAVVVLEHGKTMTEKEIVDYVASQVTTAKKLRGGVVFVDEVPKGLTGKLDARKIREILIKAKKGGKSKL
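FLuc 10nM, D-luciferin 10uM, ATP 10uM, Mg acetate 10mM, Tris acetate pH 7.5, Tween/BSA; cpd qHTS; enzyme added last; CCD luminescence.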
GPT2 inhibitor: inhibitors of human GPT2 alanine aminotransferase | Q8TD30 | Recombinant GPT2, coupled pyruvate oxidase/HRP Amplex Red fluorescence | Potency, µM (top dose mostly 57.7 µM), for inactives: top-dose activity change, negative = inhibition, usual class: inhibitors | actives 0.25% (n = 100,000) | AID 1671188; also: nearly all actives have a fitted effect of over 60% in size
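Fluorescence of coupled pyruvate oxidase/HRP/Amplex Red system (50uM Amplex, 30 min, dark) reports pyruvate formed by GPT2. Enzyme reaction: 10ng/uL GPT2, 2mM L-alanine, 250uM a-KG, 30 min room temperature, pH 7.5; 50uM AOA control.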
NPR1 antag: human Npr1 receptor antagonism. P16066. HEK293 hNpr1 GloSensor cGMP, ANP-stimulated luminescence. Potency, µM (top dose mostly 46.3 µM), without a hit: at the highest dose activity change, negative = inhibition, most hits filed as inhibitors. actives 1.6% (n = 76,000). AID 1347048; calls by dose curve; also: nearly all actives have a fitted effect of over 60% in size
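Compound pre-incubated 30 min at room temperature on GloSensor-loaded HEK293 cells stably carrying hNpr1 and the pGS-40F cGMP biosensor. Stimulation uses hNppA at 0.1 nM final; luminescence is taken at baseline and 20 min post-agonist.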
HEK cytotox: HEK 293 cell cytotoxicity; HEK 293 viability, ATP luminescence (CellTiter-Glo), 48-72 h; Potency, µM (titrated, usually from 115 µM), inactives show top-dose activity change, negative = cytotoxicity, usual class: inhibitors; actives 6.6% (n = 94,000); AID 1345083; also: nearly all actives have a fitted effect of over 60% in size
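CellTiter-Glo luminescence (cellular ATP) was read after 48 or 72 hr of compound exposure at 37 degree Celsius. Cells were HEK 293 plated at 250 cells/well.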
NIH3T3 tox: cytotoxic compounds in NIH 3T3 cells | NIH 3T3 viability, CellTiter-Glo ATP luminescence, 48-72 h | Potency, µM (series often up to 96.7 µM), for the others: top-dose activity change, negative = cytotoxicity, most hits filed as inhibitors | actives 4.3% (n = 94,000) | AID 1345082; also: nearly all actives have a fitted effect of over 55% in size
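Cytotoxicity is measured as loss of cellular ATP: NIH 3T3 cells (400/well) are exposed to compound for 48 or 72 hr at 37 °C, then CellTiter-Glo luminescence is imaged after 10 min at room temperature.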
An asterisk follows results filed as active; i = inactive; ? = inconclusive; / = no result shown; ! = not confirmed by another sample; [ ] = dose if it differs, or a comment. Shown are actives, neighbours in structure and some others; about 10% of the full set was active somewhere. Unless noted, calls follow the shape of the dose curve; as a rule, active = well fitted curve in the direction sought with a large enough effect; inconclusive = small, poorly fitted or top-dose-only effect, or another doubt; inactive = no such curve, though single readings can be large; an effect the other way counts as inactive or inconclusive. % is scaled to controls: 0 for no effect and ±100 for the full control effect; potency is read from the fitted curve at half-maximal effect.

SMILES	FLuc inh	GPT2 inhibitor	NPR1 antag	HEK cytotox	NIH3T3 tox
COc1ccccc1-c1cccc(CN2CCCC(C(=O)N3CCOCC3)C2)c1 (centres undefined)	/	i	/	?	?
Cc1ccc(NC(=O)N2CCC(CCNC(=O)C(C)C)CC2)cc1F	?	i	4.0%	-6.3%	-6.5%
CC[C@H]1CN(C(=O)Nc2cccc(C(F)(F)F)c2)CC[C@H]1CC(=O)NCc1ccc(OC)cc1	i	-6.8%	?	39.8µM*	?
COc1ccc(C2(C(=O)NCCc3ncc(C)n3Cc3ccc(F)cc3)CC2)cc1	i	i	-26.1%	?	?
CN(C)c1ccc(CN2CCC3(C2)C(=O)N(c2ccccc2)c2ccccc23)cc1 (centres undefined)	/	i	/	?	44.7µM*
Cc1nn(-c2ccccc2)c(Oc2ccccc2F)c1CCC(=O)N1CCSCC1	i	?	-17.1%	35.5µM*	?
CN1C(=O)CCC2(CNC(=O)c3ccncc3)CCCC=C12 (centres undefined)	i	-19.9%	6.9%	-0.2%	0.4%
O=C(NCc1cccc(Cl)c1)c1nc2cccnc2n(Cc2ccccc2)c1=O	/	i	/	?	?
COc1ccc(NC(=O)CN2C(=O)NC3(CCC(C(C)(C)C)CC3)C2=O)c(OC)c1 (centres undefined)	i	-23.0%	0.0%	35.5µM*	?
CC(C)(C)c1csc(NC(=O)C2CC(=O)N(c3n[nH]c4cccc(F)c34)C2)n1 (centres undefined)	i	i	-17.6%	44.7µM*	?
COc1ccc(CN2C[C@H]3CN(Cc4cccnc4)CCN3C2=O)cc1	i	-2.6%[88.5 µM]	1.2%[70.6 µM]	1.9%[172 µM]	0.3%[138 µM]
COc1cccc(CN2Cc3nc(N(C)c4ccccc4)ccc3OCC2=O)c1	?	-8.0%[88.5 µM]	?	89.1µM*	?
COCc1ccc2c(c1)c(OC(C)(C)C(=O)NCc1ccncc1)nn2Cc1cccnc1	i	1.3%	-1.5%	-10.1%	?
CN(C)c1ccc(CN2CCC3(C2)C(=NC2CCCCC2)NC(=O)N3c2cccnc2)cc1 (centres undefined)	/	i	/	i	-1.6%
CC(C)(C)C(=O)Nc1nc2c(s1)C[C@@H]1[C@](C)(CO)[C@H](O)CC[C@@]1(C)[C@@H]2CC(=O)Nc1cccc(O)c1	i	i	1.6%	-23.1%	?
Cc1ccccc1CN1CCc2ncc(C(=O)NCCC(C)C)n2CC1	i	-9.0%[88.5 µM]	-2.7%[70.6 µM]	?	?
COc1ccc(-c2noc([C@@H]3CCCN3C(=O)c3cc(Cl)ccc3OC)n2)cc1	i	3.0%	-3.0%	25.1µM*	?
CN(CCc1ccccn1)C(=O)CC1CCCN(c2cnn(CC3CC3)c(=O)c2)C1 (centres undefined)	i	i	-0.9%	8.7%	-19.6%
COc1ccc(-c2noc(CC3CCN(C(=O)c4cc(OC)cc(OC)c4)CC3)n2)cc1	i	i	?	35.5µM*	?
COc1cccc([S+](=O)([O-])NC2CCCN(c3ccc4nnc(C)n4n3)C2)c1 (centres undefined)	/	/	/	4.4%	-27.6%
COc1ccc(C(=O)N2CCC(c3nn(-c4ccc(Cl)cc4)c(=O)[nH]3)CC2)cc1	i	-7.2%	-13.3%	?	?
CN1CCC(Cn2ccc3c(N4CCOCC4)nc(-c4cccc(C(N)=O)c4)cc32)CC1	i	i	1.1%[70.6 µM]	?	100µM*
COc1ccc(-n2nc(C3CCN(Cc4ccc(C)cc4)CC3)[nH]c2=O)cc1	i	-9.3%	-14.4%	39.8µM*!	?
CC(C)(C)COC(=O)N1C[C@@H](CO)[C@@H]2Oc3c(F)cccc3[C@@H]21	/	/	/	?	31.6µM*
C=C(CC)CN1CCCC12Cc1ccccc1CNC2=O (centres undefined)	/	i	/	?	?
COc1ccc(-c2noc(CC3CCN(C(=O)c4cc(OC)c(OC)c(OC)c4)CC3)n2)cc1	i	2.6%	?	?	12.6µM*
